In PubChem BioAssay (EPA / NIEHS) one finds outcome and AC50 data, which are given here for seven compounds.

The target in test [1] is Myc proto-oncogene protein (Homo sapiens) (UniProt P01106). Description: ATG_Myc_CIS: Attagene CIS-FACTORIAL HepG2 Assay for human Myelocytomatosis (Myc) Proto-Oncogene Transcription Factor (AID 2282990). As to conditions: HepG2, Attagene cis-reporter transcription factor activity; actives raise or lower the signal. The method in brief: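 Read-out: fluorescent reporter mRNA fragments resolved by capillary electrophoresis after RT-PCR. Human HepG2 liver cells carried transfected cis-element reporter units and were dosed for 24 h. Gain or loss of signal fitted relative to DMSO baseline.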
Sequence of Myc proto-oncogene protein (Homo sapiens) (P01106 whole entry, looked up, the tested form may be a part): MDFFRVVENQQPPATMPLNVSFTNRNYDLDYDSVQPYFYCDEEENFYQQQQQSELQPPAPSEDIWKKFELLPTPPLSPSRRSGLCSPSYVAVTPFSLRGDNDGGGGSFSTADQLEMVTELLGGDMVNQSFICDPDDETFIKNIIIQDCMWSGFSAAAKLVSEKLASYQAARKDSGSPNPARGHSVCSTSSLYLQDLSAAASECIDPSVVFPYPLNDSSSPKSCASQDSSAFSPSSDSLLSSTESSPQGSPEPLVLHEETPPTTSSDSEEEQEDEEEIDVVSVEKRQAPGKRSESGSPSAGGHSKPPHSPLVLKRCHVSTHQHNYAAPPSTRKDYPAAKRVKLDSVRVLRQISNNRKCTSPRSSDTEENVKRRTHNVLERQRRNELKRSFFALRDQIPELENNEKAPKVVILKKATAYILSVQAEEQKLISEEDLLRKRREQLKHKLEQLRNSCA

A short description of test [2]: ATG_NRF2_ARE_CIS: Attagene CIS-FACTORIAL HepG2 Assay for human Nuclear Factor Erythroid 2 Related Factor 2 (NFR2) response to Antioxidant Response Elements (ARE) (AID 2282992). As to conditions: HepG2 Attagene ARE/NRF2 reporter, transcription factor activity; actives raise or lower the signal. An outline of the steps:
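Endogenous transcription factor activity in human liver HepG2 cells is tracked via a cis-element-driven reporter within a multiplexed set. mRNA induction is read by RT-PCR and capillary electrophoresis after 24 h, with DMSO as baseline.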

Test [3] is described as follows: ATG_Oct_MLP_CIS: Attagene CIS-FACTORIAL HepG2 Assay for human Octamer-Binding Transcription Factor (Oct) (AID 2282993). To be noted: HepG2 Attagene cis-factorial Oct reporter, mRNA; actives raise or lower the signal. An outline of the steps: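 Cells of the HepG2 line express promoter-controlled reporter sequences whose mRNA levels, after 24 h treatment, are measured by RT-PCR and capillary electrophoresis. Increases and decreases are scored relative to DMSO.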

Test [4] can be described thus: BSK_3C_TissueFactor: BioMAP Diversity Plus: 3C Assay for Tissue Factor Biomarker Activity (AID 2282997). To be noted: BioMAP 3C HUVEC, tissue factor biomarker readout; actives raise or lower the signal. The method in brief: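 Tissue factor on primary human umbilical vein endothelium was read by ELISA 24 h after dosing, gain or loss relative to DMSO. Cytotoxicity ran alongside via SRB (0.1%, TCA-fixed, 560 nm).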

Test [5] is described as follows: BSK_3C_uPAR: BioMAP Diversity Plus: 3C Assay for Urokinase-type plasminogen activator receptor (uPAR) Biomarker Activity (AID 2282998). As to conditions: BioMAP 3C HUVEC, uPAR biomarker ELISA; actives raise or lower the signal. An outline of the steps:
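Endothelial primary cells of human umbilical vein origin received test chemical; 24 h later uPAR was assayed by ELISA. Fitting was bidirectional, DMSO as negative control.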

The nature of test [6]: BSK_3C_VCAM1: BioMAP Diversity Plus: 3C Assay for Vascular cell adhesion molecule 1 (VCAM1) Biomarker Activity (AID 2282999). As to conditions: BioMAP 3C HUVEC, VCAM1 ELISA, cytokine-stimulated; actives raise or lower the signal. An outline of the steps:
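HUVEC primary cells, 24 h compound exposure; VCAM-1 by ELISA; gain/loss of signal fitted bidirectionally vs DMSO baseline.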
In general terms: In an ELISA, binding on a coated surface is turned into a signal by an enzyme label.

Test [7] is described as follows: BSK_4H_Eotaxin3: BioMAP Diversity Plus: 4H Assay for Eotaxin 3 Biomarker Activity (AID 2283000).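 Note: CCL26 protein level quantified by ELISA in parallel with SRB cytotoxicity check.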 As to conditions: primary human endothelial cells (HUVEC); actives raise or lower the signal. The method in brief: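 Human umbilical vein endothelial cells (BSK_4H system) dosed with test chemical; Eotaxin-3 (CCL26) measured by ELISA 24 h after dosing. Bidirectional curve fitting relative to DMSO negative control as baseline.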

Read-out in test [8]: Intercellular Adhesion Molecule 1 (ICAM1), ICAM1 (gene 3383)
Description: BSK_3C_ICAM1: BioMAP Diversity Plus: 3C Assay for Intercellular Adhesion Molecule 1 (ICAM1) Biomarker Activity (AID 2283003). As to conditions: primary human endothelial cells (HUVEC); actives raise or lower the signal. An outline of the steps:
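Using DMSO as baseline, bidirectional curve fitting was applied to ICAM-1 ELISA signals from HUVEC in the 3C system, measured 24 h after compound addition.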

Test [9] can be described thus: BSK_3C_Proliferation: Cell Proliferation Assessment in the BioMAP Diversity Plus: 3C Assay (AID 2283006).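 For AC50: potency may reflect either rise or fall in cell number versus DMSO.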 As to conditions: primary human endothelial cells (HUVEC). An outline of the steps: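 Measured here: sulforhodamine B (0.1%) staining of TCA-fixed sub-confluent umbilical vein endothelial cultures 48 h post-dosing, absorbance 560 nm. DMSO served as negative control and baseline; both signal gain and loss were modelled.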

In test [10] the target is Peroxisome proliferator-activated receptor gamma (Homo sapiens) (UniProt P37231). Description: ATG_PPARg_TRANS: Attagene TRANS-FACTORIAL HepG2 Assay for human Peroxisome Proliferator-activated Receptor-gamma (PPARg) (AID 2283007; active = hit-call score of the fitted dose curve at least 0.9, where 1 is the maximum). The method in brief:
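Read-out: reporter mRNA induction, detected by fluorescence after RT-PCR and capillary electrophoresis. Transiently transfected human HepG2 liver cells carrying a chimeric NR-Gal4 construct were dosed for 24 h; activity was fitted upward relative to DMSO.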

Test [11] addresses Nuclear receptor subfamily 1 group I member 2 (Homo sapiens) (UniProt O75469). Description: ATG_PXR_TRANS: Attagene TRANS-FACTORIAL HepG2 Assay for human Pregnane X Receptor (PXR) (AID 2283008; active = hit-call score of the fitted dose curve at least 0.9, where 1 is the maximum). An outline of the steps:
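HepG2 transfected (FuGene 6) with GAL4-UAS reporter units + PXR-Gal4 chimera; dosed 24 h. Total RNA → oligo(dT) RT → PCR → 6-FAM primer extension → HpaI cut → CE. Gain-of-signal vs DMSO.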

The target in test [12] is human Peroxisome Proliferator-activated Receptor alpha (PPARa), PPARA (gene 5465) (UniProt Q07869). Description: ATG_PPARa_TRANS: Attagene TRANS-FACTORIAL HepG2 Assay for human Peroxisome Proliferator-activated Receptor alpha (PPARa) (AID 2283001; active = hit-call score of the fitted dose curve at least 0.9, where 1 is the maximum;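 for AC50: potency for gain of reporter signal over DMSO so agonist or activator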). The method in brief:
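Transient HepG2 transfection, GAL4-UAS reporters, NR-Gal4 chimeras; 24 h compound exposure. Readout: reporter transcripts by RT-PCR, 6-FAM primer extension, HpaI digest, capillary electrophoresis. Positive direction vs DMSO baseline.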

The target of test [13] is human RAR-related Orphan Receptor beta (RORb), RORB (gene 6096) (UniProt Q92753). Description: ATG_RORb_TRANS: Attagene TRANS-FACTORIAL HepG2 Assay for human RAR-related Orphan Receptor beta (RORb) (AID 2283010; active = hit-call score of the fitted dose curve at least 0.9, where 1 is the maximum). An outline of the steps: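 Multiplexed transcription-factor reporter assay: HepG2 cells transiently carrying NR-Gal4/GAL4-UAS constructs, 24 h treatment, mRNA quantified by RT-PCR plus capillary electrophoresis fluorescence; activity scored as induction over DMSO.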
Sequence of human RAR-related Orphan Receptor beta (RORb), RORB (gene 6096) (Q92753 whole entry, looked up, the tested form may be a part): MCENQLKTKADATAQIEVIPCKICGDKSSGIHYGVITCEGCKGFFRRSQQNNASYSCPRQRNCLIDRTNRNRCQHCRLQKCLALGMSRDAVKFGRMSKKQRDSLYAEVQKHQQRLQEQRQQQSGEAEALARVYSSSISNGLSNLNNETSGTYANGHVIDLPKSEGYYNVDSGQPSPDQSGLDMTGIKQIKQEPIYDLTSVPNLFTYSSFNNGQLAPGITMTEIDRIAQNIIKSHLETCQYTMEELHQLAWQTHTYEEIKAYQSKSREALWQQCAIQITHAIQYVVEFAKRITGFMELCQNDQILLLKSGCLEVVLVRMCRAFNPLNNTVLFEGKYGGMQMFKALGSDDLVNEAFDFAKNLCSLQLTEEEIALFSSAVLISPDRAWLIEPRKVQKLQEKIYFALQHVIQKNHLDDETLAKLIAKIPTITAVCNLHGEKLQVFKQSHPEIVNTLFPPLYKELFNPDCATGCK

Test [14] deals with human RAR-related Orphan Receptor gamma (RORg), RORC (gene 6097) (UniProt P51449). Description: ATG_RORg_TRANS: Attagene TRANS-FACTORIAL HepG2 Assay for human RAR-related Orphan Receptor gamma (RORg) (AID 2283011; active = hit-call score of the fitted dose curve at least 0.9, where 1 is the maximum). The method in brief: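 Reporter transcripts from a transfected RORg-GAL4 chimera in HepG2 cells were quantified 24 h after dosing by RT-PCR, 6-FAM labelling, HpaI digestion and capillary electrophoresis; increases over DMSO baseline were fitted.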
Sequence of human RAR-related Orphan Receptor gamma (RORg), RORC (gene 6097) (P51449 whole entry, looked up, the tested form may be a part): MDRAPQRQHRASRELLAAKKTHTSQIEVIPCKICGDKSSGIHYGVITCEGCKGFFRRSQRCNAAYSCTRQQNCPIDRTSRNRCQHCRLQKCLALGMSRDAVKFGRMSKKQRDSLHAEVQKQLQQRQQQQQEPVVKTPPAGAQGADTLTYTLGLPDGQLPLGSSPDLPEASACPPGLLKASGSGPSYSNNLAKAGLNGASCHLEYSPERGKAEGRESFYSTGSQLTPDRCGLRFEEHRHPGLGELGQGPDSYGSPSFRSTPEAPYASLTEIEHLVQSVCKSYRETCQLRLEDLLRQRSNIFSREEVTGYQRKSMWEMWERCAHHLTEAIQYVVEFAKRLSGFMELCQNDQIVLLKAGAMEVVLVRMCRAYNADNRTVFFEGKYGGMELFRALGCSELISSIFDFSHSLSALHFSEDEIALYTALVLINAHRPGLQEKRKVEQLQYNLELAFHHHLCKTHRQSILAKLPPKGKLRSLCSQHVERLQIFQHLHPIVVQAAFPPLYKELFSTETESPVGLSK

For test [15], the target named is Cellular tumor antigen p53 (Homo sapiens) (UniProt P04637). Description: ATG_p53_CIS: Attagene CIS-FACTORIAL HepG2 Assay for human p53 Transcription Factor (AID 2282994). To be noted: HepG2 p53 cis-element reporter, Attagene mRNA; actives raise or lower the signal. The method in brief:
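Steps: transfect HepG2 with multiplexed cis reporter constructs; dose chemicals 24 h; extract RNA, reverse-transcribe, PCR-amplify reporter sequences; FAM-label, HpaI-digest, resolve fragments by CE. Activity fitted both directions relative to DMSO.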

Test [16] concerns the target human Retinoic Acid Receptor beta (RARb), RARB (gene 5915) (UniProt P10826). Description: ATG_RARb_TRANS: Attagene TRANS-FACTORIAL HepG2 Assay for human Retinoic Acid Receptor beta (AID 2283004; active = hit-call score of the fitted dose curve at least 0.9, where 1 is the maximum). An outline of the steps:
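Induction of reporter mRNA from a chimeric RARb-Gal4 construct was measured by RT-PCR, FAM labelling, HpaI digestion and capillary electrophoresis. Measurements followed 24 h compound treatment of transiently transfected human HepG2 liver cells, with DMSO as baseline.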

Test [17] concerns the target Retinoic acid receptor alpha (Homo sapiens) (UniProt P10276). Description: ATG_RARa_TRANS: Attagene TRANS-FACTORIAL HepG2 Assay for human Retinoic Acid Receptor alpha (RARa) (AID 2283005; active = hit-call score of the fitted dose curve at least 0.9, where 1 is the maximum). The method in brief: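 HepG2 transiently transfected with multiplex GAL4-UAS reporter units including a human RARa–GAL4 chimera; 24 h compound exposure. Reporter mRNA quantified by RT-PCR, 6-FAM labeling and capillary electrophoresis; gain of signal versus DMSO.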

Test [18] concerns the target human Retinoic Acid Receptor gamma (RARg), RARG (gene 5916) (UniProt P13631). Description: ATG_RARg_TRANS: Attagene TRANS-FACTORIAL HepG2 Assay for human Retinoic Acid Receptor gamma (RARg) (AID 2283009; active = hit-call score of the fitted dose curve at least 0.9, where 1 is the maximum). An outline of the steps: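 Gain-of-signal relative to DMSO is reported from fluorescent capillary electrophoresis of RT-PCR reporter products. These came from HepG2 cells expressing transfected RARg-GAL4 chimeras with UAS reporters, harvested 24 h after dosing.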

Molecules are shown by their SMILES. Records with an inconclusive call do not appear. The source made the active and inactive calls. Rule for the calls, unless noted: active = hit-call score of the fitted dose curve at least 0.9, where 1 is the maximum; inactive = score below 0.9.

Sequence of Peroxisome proliferator-activated receptor gamma (Homo sapiens) (P37231 whole entry, looked up, the tested form may be a part): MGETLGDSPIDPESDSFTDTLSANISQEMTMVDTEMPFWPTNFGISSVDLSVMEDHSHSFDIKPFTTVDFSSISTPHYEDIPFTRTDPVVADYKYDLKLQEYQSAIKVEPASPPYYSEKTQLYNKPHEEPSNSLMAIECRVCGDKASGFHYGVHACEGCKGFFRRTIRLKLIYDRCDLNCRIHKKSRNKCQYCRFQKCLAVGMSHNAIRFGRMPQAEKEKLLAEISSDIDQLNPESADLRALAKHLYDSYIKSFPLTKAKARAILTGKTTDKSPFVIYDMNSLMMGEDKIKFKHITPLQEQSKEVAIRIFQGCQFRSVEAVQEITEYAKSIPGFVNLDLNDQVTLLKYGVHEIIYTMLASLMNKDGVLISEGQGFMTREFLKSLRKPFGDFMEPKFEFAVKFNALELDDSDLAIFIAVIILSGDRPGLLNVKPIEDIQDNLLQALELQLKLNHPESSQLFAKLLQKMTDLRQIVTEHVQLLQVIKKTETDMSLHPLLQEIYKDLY
Sequence of human Peroxisome Proliferator-activated Receptor alpha (PPARa), PPARA (gene 5465) (Q07869 whole entry, looked up, the tested form may be a part): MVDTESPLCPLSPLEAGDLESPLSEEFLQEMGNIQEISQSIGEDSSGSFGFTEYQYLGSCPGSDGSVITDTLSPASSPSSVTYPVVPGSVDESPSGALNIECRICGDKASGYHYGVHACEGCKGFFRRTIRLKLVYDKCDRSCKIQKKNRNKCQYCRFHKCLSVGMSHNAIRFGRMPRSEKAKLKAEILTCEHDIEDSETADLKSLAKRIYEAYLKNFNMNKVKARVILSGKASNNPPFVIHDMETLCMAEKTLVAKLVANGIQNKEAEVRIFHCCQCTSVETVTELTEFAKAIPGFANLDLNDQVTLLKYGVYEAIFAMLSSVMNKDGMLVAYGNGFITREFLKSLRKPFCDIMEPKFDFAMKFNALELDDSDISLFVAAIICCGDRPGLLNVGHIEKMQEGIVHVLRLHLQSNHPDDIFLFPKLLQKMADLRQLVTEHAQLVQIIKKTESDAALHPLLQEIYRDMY
Sequence of Nuclear receptor subfamily 1 group I member 2 (Homo sapiens) (O75469 whole entry, looked up, the tested form may be a part): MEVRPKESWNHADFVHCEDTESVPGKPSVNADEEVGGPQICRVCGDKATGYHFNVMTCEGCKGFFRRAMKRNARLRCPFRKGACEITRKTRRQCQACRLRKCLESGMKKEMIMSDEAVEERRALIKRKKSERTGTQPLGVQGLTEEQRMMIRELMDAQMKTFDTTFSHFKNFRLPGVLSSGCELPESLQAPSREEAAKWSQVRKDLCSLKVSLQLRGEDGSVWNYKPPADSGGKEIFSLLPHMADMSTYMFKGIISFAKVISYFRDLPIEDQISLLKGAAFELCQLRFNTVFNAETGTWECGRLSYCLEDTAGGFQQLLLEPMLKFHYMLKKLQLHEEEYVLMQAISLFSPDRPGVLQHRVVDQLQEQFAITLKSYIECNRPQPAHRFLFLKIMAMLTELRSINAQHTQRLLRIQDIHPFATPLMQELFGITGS
Sequence of human Retinoic Acid Receptor beta (RARb), RARB (gene 5915) (P10826 whole entry, looked up, the tested form may be a part): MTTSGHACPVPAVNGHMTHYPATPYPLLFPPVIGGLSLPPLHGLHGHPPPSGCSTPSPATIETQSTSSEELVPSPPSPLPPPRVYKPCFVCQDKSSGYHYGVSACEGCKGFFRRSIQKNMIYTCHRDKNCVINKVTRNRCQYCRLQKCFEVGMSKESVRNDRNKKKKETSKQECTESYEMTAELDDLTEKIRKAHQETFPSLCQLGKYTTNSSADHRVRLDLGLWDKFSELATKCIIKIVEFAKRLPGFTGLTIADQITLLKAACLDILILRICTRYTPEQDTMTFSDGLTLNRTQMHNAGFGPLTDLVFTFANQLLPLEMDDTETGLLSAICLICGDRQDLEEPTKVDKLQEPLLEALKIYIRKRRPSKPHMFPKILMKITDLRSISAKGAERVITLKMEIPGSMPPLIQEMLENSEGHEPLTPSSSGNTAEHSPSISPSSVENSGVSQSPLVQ
Sequence of Cellular tumor antigen p53 (Homo sapiens) (P04637 whole entry, looked up, the tested form may be a part): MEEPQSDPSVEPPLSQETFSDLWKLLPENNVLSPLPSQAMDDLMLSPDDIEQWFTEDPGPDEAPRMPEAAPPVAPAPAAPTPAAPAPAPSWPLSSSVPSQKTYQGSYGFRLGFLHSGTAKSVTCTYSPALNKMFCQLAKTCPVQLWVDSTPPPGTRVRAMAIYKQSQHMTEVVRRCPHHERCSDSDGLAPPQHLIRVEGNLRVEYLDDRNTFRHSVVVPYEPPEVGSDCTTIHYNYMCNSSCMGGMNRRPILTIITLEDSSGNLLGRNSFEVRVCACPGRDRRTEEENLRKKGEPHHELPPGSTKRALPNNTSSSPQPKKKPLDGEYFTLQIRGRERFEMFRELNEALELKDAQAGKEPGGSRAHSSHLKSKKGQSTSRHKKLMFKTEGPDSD
Sequence of human Retinoic Acid Receptor gamma (RARg), RARG (gene 5916) (P13631 whole entry, looked up, the tested form may be a part): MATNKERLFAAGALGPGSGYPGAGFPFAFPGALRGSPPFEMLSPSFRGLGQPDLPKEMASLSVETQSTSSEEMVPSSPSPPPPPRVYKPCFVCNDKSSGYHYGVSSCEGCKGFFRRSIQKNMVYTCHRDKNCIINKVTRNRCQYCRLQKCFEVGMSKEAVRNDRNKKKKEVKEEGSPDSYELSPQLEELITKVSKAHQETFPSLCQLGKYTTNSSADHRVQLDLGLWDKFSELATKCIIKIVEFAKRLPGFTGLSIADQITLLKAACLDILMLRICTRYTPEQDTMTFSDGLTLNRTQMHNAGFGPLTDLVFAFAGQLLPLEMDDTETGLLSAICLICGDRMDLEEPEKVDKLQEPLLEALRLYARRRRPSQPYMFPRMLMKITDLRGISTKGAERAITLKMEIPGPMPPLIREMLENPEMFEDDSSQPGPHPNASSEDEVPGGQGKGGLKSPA
Sequence of Retinoic acid receptor alpha (Homo sapiens) (P10276 whole entry, looked up, the tested form may be a part): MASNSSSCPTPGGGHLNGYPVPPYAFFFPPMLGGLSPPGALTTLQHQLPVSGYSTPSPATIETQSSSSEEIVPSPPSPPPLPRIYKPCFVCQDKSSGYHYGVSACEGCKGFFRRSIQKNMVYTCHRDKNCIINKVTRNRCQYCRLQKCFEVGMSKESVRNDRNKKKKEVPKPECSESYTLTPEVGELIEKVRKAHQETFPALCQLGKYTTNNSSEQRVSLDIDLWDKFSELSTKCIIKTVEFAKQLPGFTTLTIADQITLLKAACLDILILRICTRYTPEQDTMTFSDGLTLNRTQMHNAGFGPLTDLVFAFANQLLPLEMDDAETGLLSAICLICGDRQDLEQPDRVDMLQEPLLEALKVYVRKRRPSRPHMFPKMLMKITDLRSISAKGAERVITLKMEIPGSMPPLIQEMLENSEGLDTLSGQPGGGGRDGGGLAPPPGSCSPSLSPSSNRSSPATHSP

As to `O=C1NC(=O)C(c2ccccc2)(c2ccccc2)N1`, the compound was classed as inactive in test [1], in test [2], in test [3], in test [4], in test [5] and in [6]. The outcome in test [7], in [8], in test [9], in [10] and in test [11] was inactive.
Regarding `CCCC[C@H]1CN(CC2CCOCC2)C(=O)OC12CCN(C1(C)CCN(C(=O)c3c(C)ncnc3C)CC1)CC2`, the call in [1], in test [2], in [3], in test [4], in test [5] and in test [6] was inactive. Further, the outcome in test [7], in test [12], in test [8], in [9], in test [11] and in test [13] was inactive.
Take `CC(C)NCC(O)c1ccc(O)c(O)c1` (stereo unspecified): the call in [1], in test [2], in test [3], in test [4], in [5] and in test [6] was inactive. The outcome in test [7], in [8], in test [9] and in [14] was inactive.
A word on the AC50: it is the concentration giving half of the maximal activity seen. As for `CCCCCCCCCCCCCCOS(=O)(=O)O`, the compound was classed as inactive in test [1], in test [2], in test [3], in test [15], in test [4] and in test [5]. The result in test [6], in [7], in [8] and in [13] was inactive. For the same compound, the AC50 in test [12] is 5.1 µM (active); in test [9], 30.1 µM (active); in test [10] it was 11.1 µM (active).
`Cc1cn([C@H]2C=C[C@@H](CO)O2)c(=O)[nH]c1=O`: the result in test [1], in test [2], in test [3], in test [4], in [5] and in [6] was inactive. The result in test [7], in [8], in test [9], in [10] and in test [14] was inactive.
On to `O=C(Oc1ccccc1)c1cccc(C(=O)Oc2ccccc2)c1`, for which the result in test [1], in [2], in test [3], in test [4], in [5] and in [6] was inactive. Also, the result in test [7], in test [12], in [8], in [16] and in test [14] was inactive. Besides, the figures for the AC50 in test [9] and in test [10] were 15.2 µM (active) and 60.4 µM (active), respectively.
Regarding `Oc1ccccc1O`, the call in test [1], in test [5], in test [7], in test [12], in test [8] and in test [16] was inactive. The call in test [17], in test [10], in [18], in test [13] and in test [14] was inactive. Also, the AC50 in [2] was 13.1 µM (active); in test [3], 31.1 µM (active); in test [4], 2.96 µM (active); in test [6], 2.17 µM (active); in test [9], 10.1 µM (active).
